HP1b binding inh: inhibitors of HP1-beta chromodomain binding to methylated histone tails; P83916; AlphaScreen HP1-beta / biotin-H3K9me3 peptide binding; Potency, µM (doses to about 114 µM), for the others: at the highest dose activity change, negative = inhibition, hits mostly inhibitors; hit rate 0.56% among 390,000; AID 540317; note: potency is the fitted concentration of half-maximal effect; nearly all actives have a fitted effect of over 70% in size
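HP1-beta protein (50 nM final) preincubated 30 min at room temperature with biotinylated H3(1-18)K9me3 peptide (50 nM) in PBS pH 7.4, 0.01% Tween-20, then compound added for 30 min. AlphaScreen streptavidin donor/nickel chelate acceptor beads (10 ug/mL final), 30 min dark, luminescence read.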
BAZ2B inh: BAZ2B (human) inhibition | AlphaScreen BAZ2B-H3K14Ac peptide displacement | Potency, µM (top dose mostly 114 µM), without a hit: top-dose activity change, negative = inhibition, most hits filed as inhibitors | hit rate 4.4% among 360,000; note: potency is the fitted concentration of half-maximal effect; % is set by controls: 0 for no effect and ±100 for the full control effect; nearly all actives have a fitted effect of over 60% in size
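AlphaScreen displacement of biotin-H3(5-23)K14Ac peptide (50 nM final) from BAZ2B (50 nM final) in PBS pH 7.4, 0.01% Tween-20; complex preformed 30 min RT, then compounds (top 110 uM) 30 min RT, beads 20 min dark.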
G9a inh: G9a (human) methyltransferase inhibition; Q96KQ7; G9a H3K9 monomethylation, AlphaScreen, 2 h; Potency, µM (doses to about 102 µM), for inactives: top-dose activity, negative = inhibition, most hits filed as inhibitors; hit rate 8.8% among 350,000; AID 504332; note: potency is the fitted concentration of half-maximal effect; % is set by controls: 0 for no effect and ±100 for the full control effect; nearly all actives have a fitted effect of over 75% in size
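AlphaScreen read-out: biotin-H3K9 peptide (500 nM) methylation by 20 nM enzyme with 20 uM SAM, 2 h at room temperature after 15 min compound preincubation; anti-monomethyl H3K9 antibody plus donor/acceptor beads, 10 min dark.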
PI5P4Ka inh: inhibitors of human PI5P4K alpha | P48426 | PI5P4Kalpha enzyme, ADP-Glo luminescence, 60 min; hits give low values | max response, % | hit rate 1.2% among 330,000 | AID 652105; active = max response of -50% or lower; inconclusive = between -30% and -50%; inactive = -30% or higher; note: value at the top dose of about 77 µM; % is set by controls: 0 for no effect and ±100 for the full control effect
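Human PI5P4Kalpha with substrate in 0.038 M HEPES pH 7.4, 0.28 mM EGTA, 0.1% CHAPS, 5% DMSO; reaction started with 5 microM ATP (final), 60 min at room temperature. ADP formed read by ADP-Glo luminescence.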
JMJD2A Tudor inh: blocks the human JMJD2A Tudor domain | O75164 | AlphaScreen JMJD2A-Tudor / H3K4me3 peptide binding | Potency, µM (top dose mostly 114 µM), without a hit: at the highest dose activity change, negative = inhibition, actives largely listed as inhibitors | hit rate 4.4% among 390,000 | AID 504339; note: potency is the fitted concentration of half-maximal effect; % is set by controls: 0 for no effect and ±100 for the full control effect; nearly all actives have a fitted effect of over 50% in size
PLK1 PBD inh: inhibitors of human PLK1 polo-box domain binding; AID 720504; hit rate 2.8% among 360,000; Plk1 PBD binding of FITC phosphopeptide, fluorescence polarization; Potency, µM, for inactives: max response, negative = inhibition, usual class: inhibitors; P53350; note: potency is the fitted concentration of half-maximal effect; series mostly up to about 57 µM; % is set by controls: 0 for no effect and ±100 for the full control effect; nearly all actives have a fitted effect of over 65% in size
Numbers without * were called inactive; [ ] = remark or other dose. Only some compounds are listed: those with a hit (about 12% of all), similar ones and a draw of the others. Unless noted, calls come from the whole dose curve; as a rule, active = well fitted curve in the direction sought with a large enough effect; inconclusive = small, poorly fitted or top-dose-only effect, or another doubt; inactive = no such curve, though single readings can be large; an effect the other way counts as inactive or inconclusive.

What do the screens show for `CC1CCN(S(=O)(=O)N2CCCC(C(=O)NCc3ccc(F)cc3)C2)CC1` (stereo not drawn)?
HP1b binding inh: -20%[57 µM]; BAZ2B inh: -12%; G9a inh: 13%; PI5P4Ka inh: -13; JMJD2A Tudor inh: 11µM*; PLK1 PBD inh: 27µM*

How did COc1ccc(OC)c2cc3ccccc3cc12 do in these assays?
HP1b binding inh: inconclusive; PI5P4Ka inh: -60*; JMJD2A Tudor inh: inconclusive; PLK1 PBD inh: 2.7µM*

Results for CC1(C(=O)NCc2cccc3ccccc23)CCN1C(=O)Cc1ccc(-c2ccccc2)cc1 (stereo not drawn) ?
PI5P4Ka inh: 37; PLK1 PBD inh: -4%

What do the screens show for `CC(=O)Nc1ccc(NC(=O)C(C)c2cccc(C(=O)c3ccccc3)c2)cc1` (stereo not drawn)?
HP1b binding inh: 1%; BAZ2B inh: -4%; G9a inh: -7%[59 µM]; PI5P4Ka inh: -3; JMJD2A Tudor inh: -18%; PLK1 PBD inh: -3%

How did CN(C)c1ccc(C(=S)N2CCOCC2)cc1Br do in these assays?
HP1b binding inh: -23%; BAZ2B inh: 5%; G9a inh: inconclusive; PI5P4Ka inh: -10; JMJD2A Tudor inh: -15%; PLK1 PBD inh: inconclusive

How did COc1ccc(N(CC(=O)NC(C)c2ccccc2)S(=O)(=O)c2c(C)nn(C)c2C)cc1 (stereo not drawn) do in these assays?
HP1b binding inh: 44%; G9a inh: 19%[59 µM]; JMJD2A Tudor inh: -6%

Results for CC(C)(C)OC(=O)N1CCC(c2c(C(=O)N3CCN(c4ccccc4)CC3)cnn2-c2ccccc2)CC1 ?
HP1b binding inh: -9%; BAZ2B inh: 1%[57.1 µM]; G9a inh: inconclusive; JMJD2A Tudor inh: -29%

What do the screens show for `S=C(/N=c1/sccn1Cc1ccccc1)NC1CC1`?
HP1b binding inh: 2%; BAZ2B inh: 56µM*; G9a inh: 50µM*; PI5P4Ka inh: -5; JMJD2A Tudor inh: -32%; PLK1 PBD inh: -17%

What do the screens show for `Cc1ccc(CNC(=S)Nc2cc(C(=O)O)ccc2C)cc1`?
HP1b binding inh: 0%; BAZ2B inh: 11%; G9a inh: -33%; PI5P4Ka inh: 4; JMJD2A Tudor inh: -11%; PLK1 PBD inh: -19%

Results for O=[N+]([O-])c1cccc(C2NCC(c3ccccc3Cl)c3c2[nH]c2ccccc32)c1 (stereo not drawn) ?
HP1b binding inh: inconclusive; BAZ2B inh: 35µM*; G9a inh: 40µM*; PI5P4Ka inh: 2; JMJD2A Tudor inh: inconclusive; PLK1 PBD inh: -1%

How did CCC(C)C(NC(=O)C1CCC(C)CC1)C(=O)Nc1ccc(OC)cc1 (stereo not drawn) do in these assays?
HP1b binding inh: -14%; BAZ2B inh: -10%; G9a inh: 33%[59 µM]; PI5P4Ka inh: -12; JMJD2A Tudor inh: -36%[57.1 µM]; PLK1 PBD inh: 30µM*

What do the screens show for `N#Cc1c(N2CCN(c3ccc(F)cc3)CC2)nc(N)c2c(N)nc3c(c12)CC(=O)N3C1CC1`?
HP1b binding inh: -19%; BAZ2B inh: inconclusive; G9a inh: inconclusive; PI5P4Ka inh: -50*; JMJD2A Tudor inh: -29%; PLK1 PBD inh: -29%

Results for CC(C)OCC(O)CN1CCNCC1 (stereo not drawn) ?
HP1b binding inh: 19%; BAZ2B inh: -4%; G9a inh: inconclusive; PI5P4Ka inh: 1; JMJD2A Tudor inh: 79µM*; PLK1 PBD inh: -11%

What do the screens show for `O=C(O)c1cc(O)ccc1NC(=O)C(c1ccccc1)c1ccccc1`?
HP1b binding inh: 26%; BAZ2B inh: -4%; G9a inh: -7%; PI5P4Ka inh: inconclusive; JMJD2A Tudor inh: 5%; PLK1 PBD inh: 4%

How did O=c1[nH]c(/C=C/c2ccc([N+](=O)[O-])cc2)c([N+](=O)[O-])c(=O)[nH]1 do in these assays?
HP1b binding inh: 6%; BAZ2B inh: -4%; G9a inh: 28µM*; PI5P4Ka inh: -66*; JMJD2A Tudor inh: -3%; PLK1 PBD inh: -5%

Results for Cc1cc(C(=O)NP(=O)(N2CC(C)OC(C)C2)N2CC(C)OC(C)C2)c(C)n1C1CC1 (stereo not drawn) ?
HP1b binding inh: -3%; BAZ2B inh: inconclusive; G9a inh: 45µM*; PI5P4Ka inh: 1; JMJD2A Tudor inh: -15%; PLK1 PBD inh: -10%
